Bioassay records: PubChem, several laboratories
Jurkat NFkB inh = inhibitors of the PMA/ionomycin-induced NF-kB reporter in Jurkat cells. PMA/ionomycin-induced NF-kB luciferase reporter, luminescence. inhibition, % at 4 µM. actives 0.53% (n = 330,000); in the data active = inhibition above about 50%
Beta apoptosis = blocks beta cell apoptosis; INS-1E cytokine-induced death, ATP luminescence, 48 h; percent of positive-control rescue, neutral wells zero; actives 0.8% (n = 300,000); protection from apoptosis, % (test concentration not listed);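 active = Every replicate reaches about 75%, or at least half do and their mean reaches it too, limit read from the data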;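 also: 0% = cytokine-treated negative control wells and 100% = positive control rescue; higher means more ATP so stronger rescue from cytokine killing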
Bfl-1 A1 inh = inhibitors of the anti-apoptotic protein A1, read as caspase activation; MEF A1-2A-BIM cells, Caspase-Glo 3/7 luminescence, 3 h; percent of clofoctol response, vehicle zero; caspase activation, % (no concentration beside the values); actives 0.066% (n = 330,000); AID 2462;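 active = over half of replicate activation scores above 10%, or exactly half above 10 with the replicate mean above 10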
697 NFkB inh = inhibitors of the PMA/ionomycin-induced NF-kB reporter in 697 B cells | 697 B-cell NF-kB luciferase reporter, 16 h | inhibition, % at 4 µM | actives 0.33% (n = 330,000) | AID 435022; in the data active = inhibition above about 35%
Mdm2 MdmX PPI = inhibitors of human Mdm2/MdmX interaction | SaOS-2 split-luciferase Mdm2/MdmX complementation, luminescence | inhibition, % at 8 µM | actives 3% (n = 330,000);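 active = inhibition of at least 50% at 8 µM in the primary screen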
NTR1 agonist = agonists of human neurotensin receptor NTR1. NTR1-U2OS beta-arrestin-GFP spot imaging, agonist mode. actives 0.17% (n = 330,000). P30989. AID 493036. activation, % at 20 µM;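 active = activation at or above 40% of the spot to cytoplasm intensity ratio, with at least 20 cells analyzed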;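 also: 0% = DMSO without peptide and 100% = 100 nM NTR1 peptide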
Mdm2-MdmX conf = confirmation of human Mdm2/MdmX interaction inhibitors. shares compounds with Mdm2 MdmX PPI. Mdm2-MdmX binding, luminescent assay. inhibition, % at 8 µM. actives 55% (n = 10,000). AID 489028; in the data active = inhibition above about 40%
FLuc counter = full-length luciferase inhibition in Mdm2/MdmX counter-screen; shares compounds with Mdm2 MdmX PPI; SaOS-2 full-length luciferase counterscreen, luminescence; inhibition, % at 8 µM; actives 77% (n = 6,200); AID 504607;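 active = mean inhibition at 8 µM reaching about 37%, which flags the compound as non-specific, limit read from the data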;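 also: p53-null SaOS-2 cells with luciferase driven by a doxycycline-inducible promoter; compound on cells about two nights before reading with doxycycline added after day one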
Numbers without * were called inactive. Most compounds without a hit are left out; they make up all but 3.8% or so of the library.

How did c1cc2c(cc1C1CCCCC1)c1c3n2CCCNC3CCC1 (centres undefined) do in these assays?
Jurkat NFkB inh: 6; Beta apoptosis: 18; Bfl-1 A1 inh: 1; 697 NFkB inh: 12; Mdm2 MdmX PPI: 98*; NTR1 agonist: 2; Mdm2-MdmX conf: 48*; FLuc counter: 2

How did COc1ccc(C(=O)NC(C)c2ccncc2)cc1S(=O)(=O)N(C)Cc1ccccc1 (centres undefined) do in these assays?
Jurkat NFkB inh: -9; Beta apoptosis: 3; Bfl-1 A1 inh: 2; 697 NFkB inh: 1; Mdm2 MdmX PPI: 17; NTR1 agonist: -1

Results for O=C(COC(=O)c1ccc(F)cc1)NC1CC1 ?
Jurkat NFkB inh: -5; Beta apoptosis: -3; Bfl-1 A1 inh: 0; 697 NFkB inh: 13; Mdm2 MdmX PPI: 11; NTR1 agonist: 1

Results for N/C(=N\OC(=O)c1cc(Cl)ccc1Cl)c1ccccn1 ?
Jurkat NFkB inh: -76; Beta apoptosis: 5; Bfl-1 A1 inh: -6; 697 NFkB inh: -97; Mdm2 MdmX PPI: -96; NTR1 agonist: 2

How did CC(=O)c1c(C)[nH]c(C(=O)Nc2ccc(C)cn2)c1C do in these assays?
Jurkat NFkB inh: -7; Beta apoptosis: -7; Bfl-1 A1 inh: -5; 697 NFkB inh: -100; Mdm2 MdmX PPI: 53*; NTR1 agonist: -6; Mdm2-MdmX conf: 48*; FLuc counter: 74*

Results for N#C/C(=N\Nc1ccc(Cl)c(Cl)c1)C(=O)C1CC1 ?
Jurkat NFkB inh: -26; Beta apoptosis: 52; Bfl-1 A1 inh: -7; 697 NFkB inh: -156; Mdm2 MdmX PPI: 58*; NTR1 agonist: 9; Mdm2-MdmX conf: 72*; FLuc counter: 47*

What do the screens show for `Cc1ccc2c(=O)n3c(nc2c1)C(CC(C)C)NC(=O)c1ccc(Cl)cc1-3` (centres undefined)?
Jurkat NFkB inh: 0; Beta apoptosis: 9; Bfl-1 A1 inh: -1; 697 NFkB inh: -31; Mdm2 MdmX PPI: -3; NTR1 agonist: -1

What do the screens show for `COc1ccc(CC(=O)Nc2ccccc2C(=O)NCCc2ccccc2)cc1`?
Jurkat NFkB inh: -23; Beta apoptosis: -2; Bfl-1 A1 inh: 0; 697 NFkB inh: -58; Mdm2 MdmX PPI: -25; NTR1 agonist: -1

Results for CCC(CC)c1nnc(NC(=O)c2cccc(S(=O)(=O)N3CCc4ccccc43)c2)s1 ?
Jurkat NFkB inh: -7; Beta apoptosis: 3; Bfl-1 A1 inh: 1; 697 NFkB inh: -24; Mdm2 MdmX PPI: 1; NTR1 agonist: 1

Results for CC1CCC2(CC1)NC(=O)N(CC(=O)N1CCN(S(=O)(=O)c3ccc4c(c3)CCC4)CC1)C2=O (centres undefined) ?
Jurkat NFkB inh: -2; Beta apoptosis: -4; Bfl-1 A1 inh: 0; 697 NFkB inh: 21; Mdm2 MdmX PPI: -6; NTR1 agonist: -2

Results for Cc1onc(-c2ccccc2Cl)c1C(=O)OCC(=O)N1CCN(c2ccccc2)CC1 ?
Jurkat NFkB inh: -3; Beta apoptosis: 0; Bfl-1 A1 inh: 1; 697 NFkB inh: 7; Mdm2 MdmX PPI: 19; NTR1 agonist: 0

What do the screens show for `CCn1ncc(S(=O)(=O)NCc2ccccc2Cl)c1C`?
Jurkat NFkB inh: -18; Beta apoptosis: 1; Bfl-1 A1 inh: 2; 697 NFkB inh: -28; Mdm2 MdmX PPI: 17; NTR1 agonist: 0

Results for CCCC1(c2ccccc2)NC(=O)N(CC(=O)Nc2sc(-c3ccccc3)cc2C(=O)OCC)C1=O (centres undefined) ?
Jurkat NFkB inh: 3; Beta apoptosis: -4; Bfl-1 A1 inh: 1; 697 NFkB inh: 14; Mdm2 MdmX PPI: 77*; NTR1 agonist: 2; Mdm2-MdmX conf: 55*; FLuc counter: 53*

Results for Cc1cc(Nc2cccc(Cl)c2)nc(NCc2ccccc2)n1 ?
Jurkat NFkB inh: -7; Beta apoptosis: 107*; Bfl-1 A1 inh: -1; 697 NFkB inh: -32; Mdm2 MdmX PPI: 59*; NTR1 agonist: 22; Mdm2-MdmX conf: 40; FLuc counter: 62*
